From the supplement of paper PMC11001985
Unmarked numbers belong to inactive results.

Compound: C#CCNC(=O)CCSSCCC(=O)NCCc1ccc(C=O)c(C=O)c1
Assay: lysine labeling ratio R10:1 (500 µM / 50 µM probe), SILAC-ABPP in living cells; higher = lower intrinsic lysine reactivity toward the probe, active = 2 or less
Conditions: HeLa; probe concentrations 500 vs 50 µM
Protocol: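 Living HeLa cells (SILAC light/heavy) in PBS at room temperature were labeled with 50 µM versus 500 µM of the lysine-reactive, reductant-cleavable probe OPA-S-S-alkyne (SILAC labeling time not stated). Probe-modified peptides were CuAAC-biotinylated, captured on neutravidin and eluted with DTT/IAA, then quantified by LC-MS/MS. R = median peptide ratio per lysine (500/50 µM), combined over 3 forward and 3 reverse SILAC replicates. Ratios are capped at 20; R < 2 = hyper-reactive.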

UniProt Q15149, sequence (Q15149 whole entry): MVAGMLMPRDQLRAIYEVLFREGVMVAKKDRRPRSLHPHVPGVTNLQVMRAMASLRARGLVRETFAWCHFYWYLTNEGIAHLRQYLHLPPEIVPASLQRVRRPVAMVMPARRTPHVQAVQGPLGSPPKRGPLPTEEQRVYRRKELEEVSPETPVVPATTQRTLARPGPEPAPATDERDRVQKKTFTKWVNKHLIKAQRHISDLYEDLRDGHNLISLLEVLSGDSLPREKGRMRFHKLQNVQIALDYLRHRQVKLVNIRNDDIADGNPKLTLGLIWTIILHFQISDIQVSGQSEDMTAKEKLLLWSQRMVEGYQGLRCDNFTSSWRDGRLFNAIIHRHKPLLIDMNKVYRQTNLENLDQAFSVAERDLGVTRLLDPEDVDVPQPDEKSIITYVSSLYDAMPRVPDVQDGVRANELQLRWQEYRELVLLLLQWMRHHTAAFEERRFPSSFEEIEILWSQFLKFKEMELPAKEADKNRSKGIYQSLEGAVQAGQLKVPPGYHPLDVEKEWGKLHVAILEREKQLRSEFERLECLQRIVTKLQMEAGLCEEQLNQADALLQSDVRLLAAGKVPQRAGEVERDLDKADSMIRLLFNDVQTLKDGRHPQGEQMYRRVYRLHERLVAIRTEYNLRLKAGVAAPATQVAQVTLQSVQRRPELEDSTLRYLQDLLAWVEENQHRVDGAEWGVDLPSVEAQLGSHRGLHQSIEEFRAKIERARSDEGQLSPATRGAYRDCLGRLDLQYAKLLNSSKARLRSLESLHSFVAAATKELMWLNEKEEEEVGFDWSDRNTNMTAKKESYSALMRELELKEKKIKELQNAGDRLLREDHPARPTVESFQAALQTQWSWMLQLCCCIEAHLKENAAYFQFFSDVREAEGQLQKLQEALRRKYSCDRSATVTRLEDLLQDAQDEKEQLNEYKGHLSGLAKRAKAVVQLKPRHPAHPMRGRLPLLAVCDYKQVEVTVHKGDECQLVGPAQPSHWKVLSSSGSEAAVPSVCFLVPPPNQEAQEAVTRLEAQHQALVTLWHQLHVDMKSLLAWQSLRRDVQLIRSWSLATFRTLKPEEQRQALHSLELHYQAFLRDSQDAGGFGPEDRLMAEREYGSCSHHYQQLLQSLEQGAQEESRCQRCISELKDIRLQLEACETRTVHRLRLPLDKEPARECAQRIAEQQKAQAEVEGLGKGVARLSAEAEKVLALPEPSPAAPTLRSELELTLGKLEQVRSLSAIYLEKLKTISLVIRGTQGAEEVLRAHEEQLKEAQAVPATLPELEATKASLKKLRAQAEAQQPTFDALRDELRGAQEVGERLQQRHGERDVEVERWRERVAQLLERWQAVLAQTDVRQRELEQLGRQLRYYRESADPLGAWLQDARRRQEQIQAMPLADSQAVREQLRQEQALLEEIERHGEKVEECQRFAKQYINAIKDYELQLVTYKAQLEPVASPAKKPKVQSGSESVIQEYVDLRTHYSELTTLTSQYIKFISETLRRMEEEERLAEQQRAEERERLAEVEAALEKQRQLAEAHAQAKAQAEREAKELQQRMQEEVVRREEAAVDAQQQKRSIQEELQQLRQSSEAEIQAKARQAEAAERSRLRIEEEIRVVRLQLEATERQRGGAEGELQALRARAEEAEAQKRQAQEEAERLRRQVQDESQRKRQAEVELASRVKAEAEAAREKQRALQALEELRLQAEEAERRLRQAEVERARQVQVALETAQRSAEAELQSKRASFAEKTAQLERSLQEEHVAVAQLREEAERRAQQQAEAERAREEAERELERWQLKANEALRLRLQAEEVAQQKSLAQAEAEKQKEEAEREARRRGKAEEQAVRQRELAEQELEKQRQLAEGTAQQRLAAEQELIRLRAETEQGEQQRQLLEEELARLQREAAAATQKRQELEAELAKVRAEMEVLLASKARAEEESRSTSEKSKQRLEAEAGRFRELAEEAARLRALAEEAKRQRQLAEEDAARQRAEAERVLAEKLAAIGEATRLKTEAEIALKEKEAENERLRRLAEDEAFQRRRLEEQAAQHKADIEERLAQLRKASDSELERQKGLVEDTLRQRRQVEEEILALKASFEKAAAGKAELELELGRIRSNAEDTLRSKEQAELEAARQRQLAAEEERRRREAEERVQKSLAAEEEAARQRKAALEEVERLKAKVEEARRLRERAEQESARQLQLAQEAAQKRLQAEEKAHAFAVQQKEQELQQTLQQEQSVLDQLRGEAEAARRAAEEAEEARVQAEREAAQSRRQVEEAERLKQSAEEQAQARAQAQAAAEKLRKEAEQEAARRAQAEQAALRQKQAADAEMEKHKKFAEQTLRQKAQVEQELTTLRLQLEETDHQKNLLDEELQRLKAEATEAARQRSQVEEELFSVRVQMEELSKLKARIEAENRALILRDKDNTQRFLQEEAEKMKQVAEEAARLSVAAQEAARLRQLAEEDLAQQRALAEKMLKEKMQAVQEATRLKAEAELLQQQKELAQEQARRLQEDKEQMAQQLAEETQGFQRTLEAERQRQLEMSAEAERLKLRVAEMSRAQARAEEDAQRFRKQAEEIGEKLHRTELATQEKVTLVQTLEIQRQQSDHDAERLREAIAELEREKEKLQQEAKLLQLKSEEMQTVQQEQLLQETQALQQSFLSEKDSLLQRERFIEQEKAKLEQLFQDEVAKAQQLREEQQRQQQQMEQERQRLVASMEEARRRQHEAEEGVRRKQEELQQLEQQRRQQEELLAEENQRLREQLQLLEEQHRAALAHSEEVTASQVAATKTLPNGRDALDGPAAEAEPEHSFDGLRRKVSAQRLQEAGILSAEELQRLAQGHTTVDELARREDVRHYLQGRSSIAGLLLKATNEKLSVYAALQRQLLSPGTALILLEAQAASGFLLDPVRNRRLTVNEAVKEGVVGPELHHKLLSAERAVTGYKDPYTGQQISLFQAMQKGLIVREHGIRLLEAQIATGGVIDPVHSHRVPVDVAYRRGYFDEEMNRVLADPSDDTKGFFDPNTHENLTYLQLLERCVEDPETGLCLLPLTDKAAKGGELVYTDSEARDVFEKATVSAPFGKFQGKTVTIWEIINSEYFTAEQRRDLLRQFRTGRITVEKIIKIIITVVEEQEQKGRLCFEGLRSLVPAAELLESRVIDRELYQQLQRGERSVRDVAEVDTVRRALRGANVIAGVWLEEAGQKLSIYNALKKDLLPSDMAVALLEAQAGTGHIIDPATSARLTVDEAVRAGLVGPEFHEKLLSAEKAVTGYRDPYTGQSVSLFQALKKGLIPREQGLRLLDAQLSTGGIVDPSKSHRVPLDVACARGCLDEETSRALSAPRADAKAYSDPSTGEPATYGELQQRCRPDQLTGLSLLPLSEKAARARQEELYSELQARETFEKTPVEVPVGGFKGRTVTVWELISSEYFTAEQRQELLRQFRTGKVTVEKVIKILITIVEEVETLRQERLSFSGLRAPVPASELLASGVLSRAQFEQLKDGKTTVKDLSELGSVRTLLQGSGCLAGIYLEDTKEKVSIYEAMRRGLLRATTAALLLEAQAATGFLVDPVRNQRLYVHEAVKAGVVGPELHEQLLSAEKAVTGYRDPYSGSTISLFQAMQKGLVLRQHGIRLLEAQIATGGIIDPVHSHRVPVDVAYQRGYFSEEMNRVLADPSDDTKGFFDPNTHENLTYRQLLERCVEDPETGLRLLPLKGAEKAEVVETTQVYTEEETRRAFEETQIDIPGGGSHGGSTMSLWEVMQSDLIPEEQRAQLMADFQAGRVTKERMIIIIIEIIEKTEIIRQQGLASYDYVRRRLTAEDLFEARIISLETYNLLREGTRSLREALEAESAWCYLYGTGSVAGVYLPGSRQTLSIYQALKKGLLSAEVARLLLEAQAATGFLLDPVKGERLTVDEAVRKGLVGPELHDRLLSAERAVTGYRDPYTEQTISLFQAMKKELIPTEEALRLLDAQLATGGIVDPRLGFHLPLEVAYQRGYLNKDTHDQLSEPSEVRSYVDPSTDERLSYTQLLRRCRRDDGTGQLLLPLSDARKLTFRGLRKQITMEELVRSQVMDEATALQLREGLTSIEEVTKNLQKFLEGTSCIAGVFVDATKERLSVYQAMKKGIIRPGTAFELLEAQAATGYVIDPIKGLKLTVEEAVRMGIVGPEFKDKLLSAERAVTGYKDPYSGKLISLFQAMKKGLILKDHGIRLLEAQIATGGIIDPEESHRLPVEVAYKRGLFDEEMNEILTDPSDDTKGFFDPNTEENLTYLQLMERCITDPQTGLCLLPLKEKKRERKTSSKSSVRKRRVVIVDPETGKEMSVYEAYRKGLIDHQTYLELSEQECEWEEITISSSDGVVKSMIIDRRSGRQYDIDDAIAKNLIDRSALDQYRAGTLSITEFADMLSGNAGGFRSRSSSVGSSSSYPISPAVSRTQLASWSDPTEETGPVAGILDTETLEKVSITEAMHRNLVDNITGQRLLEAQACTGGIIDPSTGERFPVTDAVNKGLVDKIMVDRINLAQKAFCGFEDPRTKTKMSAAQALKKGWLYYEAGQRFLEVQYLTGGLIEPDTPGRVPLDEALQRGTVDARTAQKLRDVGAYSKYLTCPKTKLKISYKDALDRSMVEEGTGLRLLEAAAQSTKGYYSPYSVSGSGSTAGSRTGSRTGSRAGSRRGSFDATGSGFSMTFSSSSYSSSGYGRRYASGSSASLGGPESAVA
UniProt P10909, sequence (P10909 whole entry): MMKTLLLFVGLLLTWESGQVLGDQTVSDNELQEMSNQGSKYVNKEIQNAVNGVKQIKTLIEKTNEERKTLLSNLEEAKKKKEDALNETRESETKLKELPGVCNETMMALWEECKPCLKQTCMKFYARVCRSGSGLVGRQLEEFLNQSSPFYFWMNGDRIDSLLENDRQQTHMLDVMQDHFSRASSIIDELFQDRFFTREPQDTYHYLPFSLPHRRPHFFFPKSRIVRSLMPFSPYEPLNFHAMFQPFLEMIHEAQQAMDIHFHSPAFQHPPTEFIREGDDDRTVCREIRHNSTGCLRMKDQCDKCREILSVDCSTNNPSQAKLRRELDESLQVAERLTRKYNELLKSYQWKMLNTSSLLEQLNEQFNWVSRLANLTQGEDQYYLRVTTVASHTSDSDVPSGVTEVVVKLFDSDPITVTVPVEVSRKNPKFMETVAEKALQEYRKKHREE

**Q.** With “L1CAM (lysine site: K180) (UniProt P32004)” as the target, how does the “lysine labeling ratio R10:1” value read?
**A.** 1.59 (active)

**Q.** Which “lysine labeling ratio R10:1” value does the source give for “FLNB (lysine site: K1425) (UniProt O75369)” here?
**A.** 3.67

**Q.** Which “lysine labeling ratio R10:1” value does the source give for “TGFBR3 (lysine site: K685) (UniProt Q03167)” here?
**A.** 1.81 (active)

**Q.** Which “lysine labeling ratio R10:1” value does the source give for UniProt Q13275 (lysine site: K581) here?
**A.** 3.3

**Q.** How did the “lysine labeling ratio R10:1” value turn out when “STOML2 (lysine site: K254) (UniProt Q9UJZ1)” was run?
**A.** 5.22

**Q.** “CTTN (lysine site: K161) (UniProt Q14247)” was tested. Which “lysine labeling ratio R10:1” value did it give?
**A.** 1.61 (active)

**Q.** “ALCAM (lysine site: K75) (UniProt Q13740)” was tested. Which “lysine labeling ratio R10:1” value did it give?
**A.** 9.89

**Q.** For “GGT1 (lysine site: K181) (UniProt P19440)”, which “lysine labeling ratio R10:1” value is on record?
**A.** 1.46 (active)

**Q.** Which “lysine labeling ratio R10:1” value does the source give for “FLNB (lysine site: K1241) (UniProt O75369)” here?
**A.** 1.42 (active)

**Q.** Which “lysine labeling ratio R10:1” value does the source give for “EPHB4 (lysine site: K267) (UniProt P54760)” here?
**A.** 3.27

**Q.** How did the “lysine labeling ratio R10:1” value turn out when “AXL (lysine site: K211) (UniProt P30530)” was run?
**A.** 2.55

**Q.** “NUMA1 (lysine site: K751) (UniProt Q14980)” was tested. Which “lysine labeling ratio R10:1” value did it give?
**A.** 2.82

**Q.** For “GPI (lysine site: K440) (UniProt P06744)”, which “lysine labeling ratio R10:1” value is on record?
**A.** 1.78 (active)

**Q.** For “CCT2 (lysine site: K154) (UniProt P78371)”, which “lysine labeling ratio R10:1” value is on record?
**A.** 3.78

**Q.** How did the “lysine labeling ratio R10:1” value turn out when “HNRNPM (lysine site: K48) (UniProt P52272)” was run?
**A.** 4.62

**Q.** With “PRDX1 (lysine site: K199) (UniProt Q06830)” as the target, how does the “lysine labeling ratio R10:1” value read?
**A.** 2.6

**Q.** For “CTNNA1 (lysine site: K16) (UniProt P35221)”, which “lysine labeling ratio R10:1” value is on record?
**A.** 3.72

**Q.** Which “lysine labeling ratio R10:1” value does the source give for “CACNA2D1 (lysine site: K649) (UniProt P54289)” here?
**A.** 10.1

**Q.** Which “lysine labeling ratio R10:1” value does the source give for “PIEZO1 (lysine site: K2372) (UniProt Q92508)” here?
**A.** 1.09 (active)

**Q.** With “CD44 (lysine site: K158) (UniProt P16070)” as the target, how does the “lysine labeling ratio R10:1” value read?
**A.** 4.38

**Q.** How did the “lysine labeling ratio R10:1” value turn out when “ITGA5 (lysine site: K978) (UniProt P08648)” was run?
**A.** 4.71

**Q.** With UniProt Q9NYU2 (lysine site: K362) as the target, how does the “lysine labeling ratio R10:1” value read?
**A.** 3.31

**Q.** How did the “lysine labeling ratio R10:1” value turn out when “DSG2 (lysine site: K141) (UniProt Q14126)” was run?
**A.** 4.68

**Q.** For “NECTIN3 (lysine site: K301) (UniProt Q9NQS3)”, which “lysine labeling ratio R10:1” value is on record?
**A.** 1.83 (active)

**Q.** For UniProt Q15149 (lysine site: K1055), which “lysine labeling ratio R10:1” value is on record?
**A.** 1.98 (active)

**Q.** “IGSF3 (lysine site: K884) (UniProt O75054)” was tested. Which “lysine labeling ratio R10:1” value did it give?
**A.** 4.12

**Q.** Which “lysine labeling ratio R10:1” value does the source give for “PPL (lysine site: K1151) (UniProt O60437)” here?
**A.** 3.53

**Q.** Which “lysine labeling ratio R10:1” value does the source give for “L1CAM (lysine site: K378) (UniProt P32004)” here?
**A.** 14

**Q.** Which “lysine labeling ratio R10:1” value does the source give for UniProt P05187 (lysine site: K262) here?
**A.** 0.97 (active)

**Q.** Which “lysine labeling ratio R10:1” value does the source give for “PDIA3 (lysine site: K274) (UniProt P30101)” here?
**A.** 3.59

**Q.** Which “lysine labeling ratio R10:1” value does the source give for “HSP90B1 (lysine site: K683) (UniProt P14625)” here?
**A.** 4.36

**Q.** How did the “lysine labeling ratio R10:1” value turn out when “VASN (lysine site: K154) (UniProt Q6EMK4)” was run?
**A.** 1.64 (active)

**Q.** For “RBMX (lysine site: K217) (UniProt P38159)”, which “lysine labeling ratio R10:1” value is on record?
**A.** 8.01

**Q.** How did the “lysine labeling ratio R10:1” value turn out when UniProt Q16363 (lysine site: K1068) was run?
**A.** 2.52

**Q.** How did the “lysine labeling ratio R10:1” value turn out when “MCAM (lysine site: K217) (UniProt P43121)” was run?
**A.** 2.14

**Q.** UniProt Q15149 (lysine site: K2396) was tested. Which “lysine labeling ratio R10:1” value did it give?
**A.** 2.3

**Q.** With “TCP1 (lysine site: K272) (UniProt P17987)” as the target, how does the “lysine labeling ratio R10:1” value read?
**A.** 2.44

**Q.** UniProt Q9NP84 (lysine site: K48) was tested. Which “lysine labeling ratio R10:1” value did it give?
**A.** 4.2

**Q.** “CLU (lysine site: K222) (UniProt P10909)” was tested. Which “lysine labeling ratio R10:1” value did it give?
**A.** 0.58 (active)

**Q.** How did the “lysine labeling ratio R10:1” value turn out when “CCT3 (lysine site: K427) (UniProt P49368)” was run?
**A.** 0.772 (active)
